# Data from PubChem BioAssay (Tox21).
# Where “and” joins values, the source holds several entries; their conditions need not be identical. Equal values may be shown once. Inconclusive results are not listed. Entries that show only a call come without a potency. Calls of active or inactive are those of the source. Calls follow the shape of the dose curve; as a rule, active = well fitted cell-killing curve with a large enough effect in the repeat runs; inconclusive = weak or mixed curves, or effect the other way; inactive = flat fitted curve, though single readings scatter.
# Test: cAMP Responsive Elements (CRE) small molecule antagonists, cell-based qHTS assay: qHTS cell viability counter screen (AID 2060913); also: nearly all actives have a fitted effect of over 40% in size
# Settings: CRE-bla HEK293T viability, CellTiter-Glo luminescence, 5 h; series mostly up to 92.4 µM
# Method in brief: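 CRE-bla HEK293T cells were seeded in assay medium with 10% dialyzed FBS, incubated 18 hrs at 37 C, then exposed to compounds plus 0.25 uM final NKH477 for 3 hrs. Viability was read by CellTiter-Glo luminescence after 30 min, in the same wells.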
# Potency is read from the fitted curve at half-maximal effect.
SMILES,Potency,"viability change, negative = cytotoxic"
C=CCSSCC=C,inactive,–
Cc1ccccc1C(=O)Nc1cccc(OC(C)C)c1,inactive,–
O=C(Nc1ccccc1)Nc1cnns1,inactive,–
COC(=O)c1cc(Oc2ccc(Cl)cc2Cl)ccc1[N+](=O)[O-],inactive,–
CC1COC2(c3ccccc3Cl)c3cc(Cl)ccc3NC(=O)CN12 (centres undefined),inactive,–
C#C[C@]1(O)CC[C@H]2[C@@H]3CCC4=CC(=O)CCC4=C3C=C[C@@]21CC,inactive,–
CCCCCCCCCCCCCCCC[n+]1ccccc1,57 µM (active) and 54.5 µM (active) and 56.2 µM (active),–
O=S1OCC2C(CO1)C1(Cl)C(Cl)=C(Cl)C2(Cl)C1(Cl)Cl (centres undefined),61.1 µM (active),–
CC1(C)C(C(=O)OC(C#N)c2cccc(Oc3ccccc3)c2)C1(C)C (centres undefined),inactive,–
Nc1nc(N)nc(NC2CC2)n1,inactive,–
O=C(N[C@@H]1N=C(c2ccccc2F)c2cccc3c2N(CC3)C1=O)c1cc2ccccc2[nH]1,inactive,–
O=Cc1cccc(Oc2ccccc2)c1,inactive,–
OCCCCO,inactive,–
COP(=O)(O)OC,inactive,–
Clc1ccc(C(c2ccccc2Cl)C(Cl)(Cl)Cl)cc1 (centres undefined),inactive,–
CNC(=O)O/N=C(\C)C(C)S(C)(=O)=O (centres undefined),inactive,–
CNNC,inactive,–
CCOP(=S)(OCC)Oc1cc(-c2ccccc2)on1,inactive,–
COC(=O)c1sccc1S(=O)(=O)NC(=O)Nc1nc(C)nc(OC)n1,inactive,–
CC(=[OH+])/C=C(/C)[O-].CC(=[OH+])/C=C(\C)[O-].CC(=[OH+])/C=C(\C)[O-].[Fe],inactive,–

SMILES,Potency,"viability change, negative = cytotoxic"
ClC(Cl)C(Cl)Cl,inactive,–
O=C1Nc2ccc(Cl)cc2C(c2ccccc2)=NC1O (centres undefined),inactive,–
CC(C)[C@@H](Nc1ccc(C(F)(F)F)cc1Cl)C(=O)OC(C#N)c1cccc(Oc2ccccc2)c1 (some centres undefined),inactive,–
COc1cc(OC)c(OC)cc1C=O,inactive,–
CCC(C(N)=O)N1CCCC1=O (centres undefined),inactive,–
Brc1c(Br)c(Br)c(Oc2c(Br)c(Br)c(Br)c(Br)c2Br)c(Br)c1Br,–,-10% [at 18.9 µM] (inactive)
CCCCC(CC)COC(=O)c1ccccc1C(=O)OCC(CC)CCCC (centres undefined),inactive,–
O=C(O)COc1ccc(Cl)cc1Cl,inactive,–
CCS(=O)(=O)C(C)(C)S(=O)(=O)CC,inactive,–
O=CCCl,inactive,–
CCCCCCCCCCCCCCCCCC(=O)O,inactive,–
Nc1n[nH]c(N)n1,inactive,–
CC(C)(O)C(Cl)(Cl)Cl,inactive,–
CCOP(=S)(Oc1cnc(C(C)(C)C)nc1)OC(C)C (centres undefined),inactive,–
CO/C=C(/C(=O)OC)c1ccccc1Oc1cc(Oc2ccccc2C#N)ncn1,65.2 µM (active),–
CN(C)CCO,inactive,–
Cc1ccc(C(=O)Cl)cc1,inactive,–
CCOP(=S)(OCC)SCCSCC,inactive,–
O=C(O)[C@H](O)[C@@H](O)C(=O)O,inactive,–
